Assay outcomes as filed in PubChem BioAssay.
KB-3-1 tox = kills parental KB-3-1 adenocarcinoma cells; AID 1347075; actives 1.4% (n = 400,000); KB-3-1 viability, CellTiter-Glo ATP luminescence, 72 h; Potency, µM (top dose mostly 46.1 µM), usual class: cytotoxic; note: % is set by controls: 0 for no effect and ±100 for the full control effect; nearly all actives have a fitted effect of over 60% in size
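Parental KB-3-1 viability, qHTS format: 72 h compound exposure, 37 °C; CellTiter-Glo; media-only wells and DMSO plates as controls; concentration-effect fits on corrected data.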
SW480 rereplic = induces DNA re-replication in SW480 colon adenocarcinoma cells; SW480 DNA re-replication, Hoechst DNA content imaging, 48 h; Potency, µM (series often up to 46.1 µM), inactives show at the top dose re-replication activation, usual class: activators; actives 1.8% (n = 340,000); AID 624297; note: % of control where 0% means no effect; nearly all actives have a fitted effect of over 55% in size
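Quantitative HTS format with DMSO vehicle controls; 48 hr drug incubation at 37 C, then 40 min Hoechst staining and scanning imager measurement at 405 nm excitation.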
MCF10A rerep = DNA re-replication induction in MCF 10a cells. actives 2.9% (n = 350,000). Potency, µM (series often up to 46.1 µM), for the others: at the highest dose activity, positive = re-replication, usual class: activators. MCF 10A DNA re-replication, Hoechst nuclear intensity, 48 h; note: % of control where 0% means no effect; nearly all actives have a fitted effect of over 50% in size
KB-V1 cytotox = kills drug-selected multidrug resistant KB-V1 cells; KB-V1 MDR cells viability, CellTiter-Glo, 72 h; actives 3.4% (n = 400,000); Potency, µM (doses to about 46.1 µM), hits mostly cytotoxic; note: % is set by controls: 0 for no effect and ±100 for the full control effect; nearly all actives have a fitted effect of over 60% in size
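Cells of the MDR subline KB-V1 are plated, dosed with compound at multiple concentrations, and incubated 72 h at 37 degrees C; CellTiter-Glo is then added and luminescence read after 10 min.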
ELG1 DNA repair = ELG1-dependent DNA repair inhibition. HEK293T ELG1-luciferase reporter, luminescence, 16 h; DNA damage induced by 5-fluorouridine. Potency, µM (titrated, usually from 46.1 µM), inactives show at the top dose activity change, negative = inhibition, hits mostly inhibitors. actives 2.3% (n = 330,000). AID 504467; note: % is set by controls: 0 for no effect and ±100 for the full control effect; nearly all actives have a fitted effect of over 55% in size
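Reporter activity after DNA damage by 5-fluorouridine is monitored. Compound-treated cells incubate 16 hr at 37 °C, then ONE-Glo is added for 30 min before luminescence reading.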
An asterisk follows results filed as active; i = inactive; u = inconclusive; x = no result given. Hits are enriched below; roughly 8.1% of the tested compounds scored in any of these assays. Calls come from the whole dose curve; as a rule, active = well fitted curve in the direction sought with a large enough effect; inconclusive = small, poorly fitted or top-dose-only effect, or another doubt; inactive = no such curve, though single readings can be large; an effect the other way counts as inactive or inconclusive. Potency is the fitted concentration of half-maximal effect.

SMILES | KB-3-1 tox | SW480 rereplic | MCF10A rerep | KB-V1 cytotox | ELG1 DNA repair
Cc1cc2c(cc1C)CSC(c1ccc3ccccc3c1O)SC2 | i | 5% | 16% | i | 15%
CC(C)Cc1ccc(CN2CCCC(NC(=O)c3cnc4ccccn4c3=O)C2)cc1 (configuration not stated) | 16µM* | u | u | u | x
O=C(Nc1ccccc1)OCCOc1ccc(Br)cc1 | i | 22% | 18µM* | i | -1%
CCOc1ccccc1N(CC(=O)Nc1ccccc1C(=O)N1CCCC1)S(C)(=O)=O | i | 14% | -2% | u | 13%
Cc1oc(C(C)(C)C)cc1C(=O)N1CCN(C(c2ccccc2)c2ccccc2)CC1 | i | u | 12µM* | i | 1%
COc1ccc(-c2sc3ccccc3c2-c2ccc(O)cc2)cc1 | u | 6% | u | i | 1%
Brc1ccccc1C1CC(c2ccccc2)=Nc2ccccc2N1 (configuration not stated) | i | u | 23µM* | i | u
Cc1ccc(CCNC(=O)C(C)n2nc(C)c3c(C)n(-c4ccccc4)nc3c2=O)cc1 (configuration not stated) | i | 0% | 0% | i | u
CCOC1=C2CN(S(=O)(=O)c3ccc(C)cc3)C(c3ccc(CC)cc3)CC2N(S(=O)(=O)c2ccc(C)cc2)C(c2ccc(CC)cc2)C1 (configuration not stated) | 1µM* | x | x | i | x
CC(=O)Nc1ccc2nc(C3CC3)n(Cc3ccc(Cl)cc3)c(=O)c2c1 | i | -73% | u | i | u
C=CCOC(=O)c1[nH]c2c(c1C)C(=O)CC(c1ccco1)C2 (configuration not stated) | u | 0.18µM* | u | u | -3%
COc1cc(OC)cc(C(=O)N=c2sc3ccccc3n2C)c1 | i | -37% | u | i | u
CCN1CCN(C(=O)N(c2ccccc2)c2ccccc2)CC1 | i | -1% | 7% | u | -9%
O=C(c1cccc(N2C(=O)C3C4C=CC(C4)C3C2=O)c1)N1CCN(c2ccccc2Cl)CC1 (configuration not stated) | i | 27% | 7% | i | 1%
O=C1CC(N2CCSCC2)C(=O)N1c1cccc(Cl)c1 (configuration not stated) | i | u | 0.82µM* | u | 7%
COc1ccccc1-n1cnc2cc(NCc3cccs3)ccc21 | 1.2µM* | 2.1µM* | 1.5µM* | u | u
CN(C)S(=O)(=O)N1CCN(c2ccc([N+](=O)[O-])c(NC3CC3)c2)CC1 | i | 12% | 0% | i | -29%
Cc1cc(-c2nc3cccnc3s2)ccc1NS(=O)(=O)c1ccc2c(c1)OCCO2 | i | u | 5.2µM* | i | u
O=C(CCN1CCN(c2ccccc2)CC1)NNC(=O)c1cccc2ccccc12 | i | -2% | 1% | 18µM* | -10%
COc1ccc(C2=CC(=O)N(Nc3ccccc3)C2=O)cc1 | i | 4.1µM* | u | i | u
CCCCN(C(=O)c1ccc(Br)o1)C1CCS(=O)(=O)C1 (configuration not stated) | i | -1% | 4% | i | u
O=C(CSc1nnc(-c2ccccc2)c(-c2ccccc2)n1)NCCc1ccccc1 | i | x | x | i | x
COc1ccc(-c2cc(C)no2)cc1S(=O)(=O)N1CCCCC1 | i | 3% | -4% | i | 0%
O=[N+]([O-])c1cccc(CP(=O)(c2ccccc2)c2ccccc2)c1 | i | 2% | 12% | 21µM* | -7%
Cc1cccc(C)c1Nc1c(-c2ccccc2Cl)nc2cnccn12 | i | x | x | u | x
SMILES | KB-3-1 tox | SW480 rereplic | MCF10A rerep | KB-V1 cytotox | ELG1 DNA repair
O=S(=O)(c1cccc(-c2nc3ccccc3s2)c1)N1CCCC1 | u | -3% | -2% | 15µM* | -18%
O=C(/C=C/c1cccc(F)c1)NNC(=O)c1ccncc1 | u | 0% | 5% | 8.2µM* | 0%
COc1ccc(-n2nc(C(=O)NCC(=O)Nc3cc(OC)c(OC)c(OC)c3)c3ccccc3c2=O)cc1Cl | i | 6% | 23µM* | i | u
COC(=O)c1cc2oc3ccccc3c2n1Cc1nc(-c2ccc(OC)cc2)oc1C | i | x | x | u | x
O=C(NCc1ccco1)C(c1cccs1)N(C(=O)C1COc2ccccc2O1)c1cccc(O)c1 (configuration not stated) | u | 15% | 15% | u | 13µM*
COc1ccc(-c2nn3c(C4CCCCC4)nnc3s2)cc1OC | i | -2% | 5% | u | u
O=C(Nc1ccccc1N1CCCCC1)c1cccs1 | i | 7% | 21µM* | i | -1%
COc1ccc(N(CC(=O)Nc2ccccc2C(=O)NCC(C)C)S(C)(=O)=O)cc1 | i | 18µM* | -5% | i | -11%
O=C1Nc2ccccc2/C1=C/C(=O)c1cccs1 | i | u | 21µM* | i | -3%
CCOc1ccccc1N(CC(=O)Nc1ccccc1F)S(=O)(=O)c1ccccc1 | i | u | 0.58µM* | u | -17%
O=C(NCC(=O)N1CCN(C(c2ccccc2)c2ccccc2)CC1)c1ccccc1Br | u | x | x | i | x
COc1cccc(CNC(=O)Cn2c(=O)n3nc(-c4cccc(F)c4)nc3c3ccccc32)c1 | i | x | x | i | x
CCCOc1nc2c(c(=O)n(C)c(=O)n2C)n1C | i | -3% | -5% | i | -7%
Cn1c(CN2CCOCC2)nnc1SCC(=O)Nc1ccc([N+](=O)[O-])cc1O | x | 10% | u | x | 13µM*
C=CCn1c(NC(=O)c2ccc(Br)o2)c(S(=O)(=O)c2ccccc2)c2nc3ccccc3nc21 | i | 17% | 12µM* | u | u
CNC(=O)CC12CC3CC(CC(C3)C1)C2 | i | -6% | -1% | i | u
O=C(Nc1cccnc1)c1cc2c(ccc3ccccc32)o1 | u | -4% | 12% | 13µM* | x
O=C(CSc1nccn1Cc1ccccc1)NCc1ccccc1Cl | i | x | x | i | x
C=CCn1c(SCC(=O)c2c(C)[nH]c3ccccc23)nnc1-c1ccncc1 | i | 0% | 4% | i | 16%
O=C(/C=C/c1cccc([N+](=O)[O-])c1)c1ccco1 | i | u | 136% | i | u
